In ChEMBL document CHEMBL4513216, “Probing the Open Global Health Chemical Diversity Library for Multistage-Active Starting Points for Next-Generation Antimalarials” (ACS Infect Dis, 2020):
Among all 69,000 compounds or so, about 8,600 (12%) showed an effect of 50% or more. The sample holds strong results, similar compounds and a random draw of the others, so the mix is not that of the screen.

System: Plasmodium berghei
Assay: Screen against P. berghei liver stage (PbLuc), transformed with Luciferase, at 10uM
Assay type: functional, HepG2
Conditions: tested at 10 uM

Row | Structure (SMILES) | INHIBITION [%]
1 | c1ccc(Cc2nc(CN3CCCC3Cn3cncn3)cs2)cc1 (configuration not stated) | 23.5
2 | c1cncc(NCCNC2CSCCSC2)c1 | 57.5
3 | CS(=O)(=O)N1CCCC1c1cccc(Nc2nccs2)n1 (configuration not stated) | -17.7
4 | CSc1ccccc1NC(=O)C1CSc2ncc(C)c(=O)n2C1 (configuration not stated) | 60
5 | COCCc1noc(C2CCCN(c3ncnc4c3CCC4)C2)n1 (configuration not stated) | 78.8
6 | CC(C(=O)NCCCN1CCN(c2ccccc2)CC1)n1cncn1 (configuration not stated) | -16
7 | CCCc1cc(C(=O)NCCC2=CCCCC2)[nH]n1 | -73.5
8 | CCCS(=O)(=O)N1CCC(Oc2ccc(C#N)cc2)CC1 | 25.8
9 | CCc1c(C(=O)N2CCOC(C)(C)C2)cnn1-c1ccccn1 | 4.95
10 | CC(Cn1cccn1)NC(=O)C1=Cc2ccccc2OC1 (configuration not stated) | -40.7
11 | Cc1nc(CN2C[C@@H](NS(=O)(=O)N(C)C)[C@H](C(C)C)C2)cs1 | 38.3
12 | Cc1ncsc1C(=O)NCCNC(=O)c1cccs1 | 10.2
13 | Cc1cc2[nH]c(=O)c(=O)[nH]c2cc1S(=O)(=O)NC1CCCCC1 | -27.7
14 | CCOc1ccc(C(F)(F)F)cc1NC(=O)NCc1noc(C)n1 | -15
15 | COc1ccc(C(C)Nc2cnn(C)c(=O)c2Cl)cc1OC (configuration not stated) | 68.9
16 | CC(C)n1c2ccccc2c2c1cc(C(=O)N(C)C)n2C | 82
17 | CN1CC2(CCN(Cc3cc(Cl)ccc3OCC(=O)O)CC2)OC1=O | 33.3
18 | COCc1nc(CN2CCOC(CN(C)c3cccnn3)C2)cs1 (configuration not stated) | -8.11
19 | Cc1nc(CNC(=O)N2CCN(c3ccc(Cl)cn3)CC2)sc1C | 54.3
20 | Cc1cccc(SC2CCN(C(=O)CCCn3cnnn3)CC2)c1 | 43.8
21 | COCCN1CCC(c2nc3ccc(NC4CCC4)cn3n2)CC1 | 57.5
22 | CC(C)=CCC1(CO)CCCN(Cc2nccs2)C1 (configuration not stated) | -21.1

Row | Structure (SMILES) | INHIBITION [%]
23 | Cc1cc(C)nc(C2CCN(C(=O)c3c(C)noc3C)C2)n1 (configuration not stated) | -8.12
24 | O=C(Nc1ccc2c(c1)OCO2)c1ccc(N2CCCC2)nn1 | 43.8
25 | Cc1ccc(C(=O)NC2CCN(C(=O)Nc3ccccn3)CC2)o1 | -1.58
26 | O=S(=O)(CCNC1CCc2ncnn2C1)c1ccccc1 (configuration not stated) | 20.6
27 | Cc1noc(-c2ccc(N3CCCC(C(=O)O)C3)nc2)n1 (configuration not stated) | -19.2
28 | CC(C)C1CN(S(=O)(=O)C2CC2)CCCN1Cc1ccc(F)cc1 (configuration not stated) | 45.6
29 | O=C(NCC1CCCO1)c1cc(Sc2ncccn2)ccn1 (configuration not stated) | 32.8
30 | COc1cccc2cc(CNCc3ccc(N4CCCC4)nc3)oc12 | 21.6
31 | Cc1nsc(C(=O)NCCc2ccccc2)n1 | -67.9
32 | O=C(N1CCOCC1)N1CCc2ncnc(Oc3cccnc3)c2CC1 | 0.734
33 | COCCN1C[C@@H]2[C@@H](OC)CCN(Cc3ccc(C)o3)[C@@H]2C1 | 15.4
34 | CNc1cc(N2CCCC2CNCc2cscn2)ncn1 (configuration not stated) | -2.35
35 | Cn1cc(CN2CCO[C@@H]3CN(Cc4ccoc4)C[C@@H]3C2)cn1 | -18.4
36 | CNC(=O)c1cn2cc(-c3cccc(Cl)c3)n(CC3CC3)c(=O)c2n1 | 55.4
37 | CC(C)CCN(C)C(=O)c1nc(S(C)(=O)=O)n2ccccc12 | 46.5
38 | Cc1cccc(-c2noc(CN3CCCC3Cn3cncn3)n2)c1 (configuration not stated) | 19.4
39 | CCS(=O)(=O)N(C)CCCNCc1c(C)nn(C)c1N(C)C | 19.15
40 | COc1ccc(OCCNc2cccc(C(=O)N3CCOCC3)c2)cc1 | -12.5
41 | COCCN1CCCC12CCN(C(=O)CC1CCCC1)CC2 | 32.4
42 | CC(C)N1[C@H](Cn2cccn2)C[C@@H]2CN(Cc3ccoc3)CC[C@@H]21 | 57.9
43 | CC(C)c1sc(Cl)nc1C(=O)NCc1ccncc1 | -23
44 | Cc1ncc2c(n1)CN(Cc1nc(C)c(C)o1)CC2 | 38

Row | Structure (SMILES) | INHIBITION [%]
45 | CCS(=O)(=O)N1CC[C@]2(C[C@@H](OCC3CC3)CO2)C1 | 15.1
46 | O=C(NCC1(O)CCC1)NC(c1cc(F)ccc1F)C1CC1 (configuration not stated) | 31.2
47 | Cc1ccc2c(CC(=O)N(C)CCN(C)C)c(C)[nH]c2c1C | 50.75
48 | CO[C@@H]1CC[C@H]2[C@H]1OCCN2S(=O)(=O)C1CC1 | -15.2
49 | CCOCCN1CCN(Cc2nc(C3CC3)no2)CC1CC (configuration not stated) | 38.7
50 | CO[C@@]1(C)C[C@@H](O)C12CCN(C(=O)c1ccccc1C(C)=O)CC2 | 40.7
51 | CC(C)(C)C(=O)N1CC[C@@H]2[C@H](CC1)N(S(C)(=O)=O)CCS2(=O)=O | 37.1
52 | CC(C)OC(=O)N1C[C@@H]2CC[C@H]1CN(C(=O)c1ccccn1)C2 | -26.4
53 | COCCN1C(=O)CC[C@@H]2[C@H]1CCN2C(=O)C1CCOCC1 | 52.3
54 | CCCN1CCN(C(=O)c2cccc(C)n2)[C@H]2CS(=O)(=O)C[C@H]21 | 21.2
55 | Cc1cccc(Sc2nccn(C)c2=O)c1 | 20.3
56 | COC1COC2(CCN(c3ccc(C#N)cc3)CC2)C1 (configuration not stated) | -36.5
57 | CNC(=O)CCN1CCCCCC1c1ccc(C)o1 (configuration not stated) | 72.5
58 | Cc1cccnc1CNCC1(O)CCCN(CC2CCCCC2)C1=O (configuration not stated) | 15.1
59 | CC(C)C(=O)Nc1cc(C(=O)NC2CC(C)(C)NC(C)(C)C2)nn1C | 44.6
60 | Cc1ccc(C(=O)N2CCCC(NC(=O)C(C)C)C2)c(O)c1 (configuration not stated) | 54.4
61 | Cn1cc(CN2CCOCC3(C2)CN(c2ccccc2)C(=O)CO3)cn1 (configuration not stated) | 17.1
62 | COCCCC(=O)Nc1cc(Cl)c(Cl)cn1 | 79.8
63 | CN(C)CC1CN(Cc2cccc(C#N)c2)Cc2nccn2C1 (configuration not stated) | -62.8
64 | Cc1cc(C)n(C2CCCN(C(=O)CCOc3ccccc3F)C2)n1 (configuration not stated) | -11.4
65 | Cc1cc(C)n(CC2CCCCN2C(=O)c2ccc3[nH]nnc3c2)n1 (configuration not stated) | 20.9
66 | O=C(NCc1ccc(Br)c(F)c1)Nc1cn[nH]c1 | 4.97

Row | Structure (SMILES) | INHIBITION [%]
67 | COCC(=O)N1CC[C@H]2C[C@H](c3nnc(C4CC4)o3)O[C@@H]2C1 | -6.3
68 | CC(c1ccco1)n1cc(-c2cc(CN3CCCC3)cs2)nn1 (configuration not stated) | 5.23
69 | Cc1noc(C2CCCN(C(=O)c3ccc(Br)o3)C2)n1 (configuration not stated) | 60.5
70 | CCOC(=O)C1(Cc2cccc(Cl)c2)CCCN(Cc2ncc[nH]2)C1 (configuration not stated) | 46.7
71 | Nc1nccc(N2C[C@@H](CN3CCCCC3)[C@@H](CO)C2)n1 | -2.39
72 | Cc1cc(S(=O)(=O)N2CCCN3CCCC3C2)ccc1F (configuration not stated) | 88.1
73 | Cc1nnc(N2CCCC3(CN(Cc4cccnc4)CCO3)C2)o1 (configuration not stated) | 22.2
74 | CSCc1ccc(CNCCN2CCOCC2)o1 | 15.6
75 | CCN(Cc1nc2c(cnn2C)c(=O)[nH]1)c1cccc(C)c1 | 11.2
76 | COc1ccccc1CNC(C)c1ccc(-n2ccnc2)cc1 (configuration not stated) | 70.3
77 | CCNc1cc2c(nn1)CCN(C(=O)c1ccoc1)C2 | 39.2
78 | Cn1ccc2cc(CC3COCCN(C(=O)c4cccnc4)C3)ccc21 (configuration not stated) | 29.61
79 | CN(Cc1n[nH]c2c1CCCCC2)C(=O)c1cc(-c2cccn2C)n[nH]1 | -89.3
80 | CCC1c2ccsc2CCN1C(=O)NCc1cccnc1OC (configuration not stated) | 9.383
81 | CC(C)CN1CCCC2(CCN(c3ccccn3)C2)C1 (configuration not stated) | 21.7
82 | Cc1nsc(C(=O)NCCc2ccc(S(N)(=O)=O)cc2)n1 | 69.5
83 | O=C(NCCc1noc(C2CCCO2)n1)c1cn2ccsc2n1 (configuration not stated) | 39.9
84 | CNc1ccnc(NCC(=O)Nc2cc(C)ccc2OC)n1 | 53
85 | CN(C)C(=O)CCC[S+]([O-])Cc1cc(Cl)ccc1Cl (configuration not stated) | 57.3
86 | CC(=O)Nc1ccc(Oc2cc(C)nc(C3CCCNC3)c2)cc1 (configuration not stated) | 14.355
87 | CC(C)CCN1CCc2[nH]nc(C(=O)N3CC=CC3)c2C1 | 50.3
88 | CC(C)N1CCC(CC(=O)NC(C(=O)O)c2cc(F)ccc2F)CC1 (configuration not stated) | 52.1

Row | Structure (SMILES) | INHIBITION [%]
89 | N#CCCN(C(=O)CCc1cscn1)c1ccc2c(c1)OCCO2 | -7.46
90 | Cc1nc(CN2C(=O)CC[C@H]3[C@@H]2CCN3C(=O)c2ccsc2)cs1 | 4.55
91 | COc1ccc2c(c1)NC(=O)C2OC(=O)CCc1ccc(F)cc1 (configuration not stated) | 14.9
92 | OCCn1nccc1C1CCN(CCOc2ccccc2F)CC1 | 27.8
93 | OCC1CCCCN1CCCNCc1cc(O)c2cc(F)ccc2n1 (configuration not stated) | 25.7
94 | CN(CC(N)=O)C(=O)c1csc(Br)c1 | -5.1
95 | O=C1CC2(CCNCC2)C(=O)N1Cc1ccc(F)cc1 | 16.1
96 | Cn1ccnc1Sc1ncc(C(=O)N2CCCCC2)cc1Cl | 27.6
97 | Cc1cnn(CCNCc2cccc(C#N)c2)c1 | 32.2
98 | COc1cc(-c2n[nH]c(CO)n2)cc(OC)c1OC | 17.1
99 | CC(C(=O)Nc1ccc(N2CCOCC2)nc1)n1cncn1 (configuration not stated) | 53
100 | CCCc1nnc(N2CC[C@](C)(O)[C@H](C)C2)s1 | -50.3
101 | COc1cccc(CNCCNS(=O)(=O)Cc2ccccc2)c1 | 30.2
102 | O=C(NCCc1ccccc1)C1CCN(C(=O)Cn2cncn2)C1 (configuration not stated) | 3.48
103 | O=C(NCc1ccccc1)[C@H]1C[C@H]2CN(S(=O)(=O)C3CC3)C[C@@H]1O2 | 31.8
104 | Cc1cc(NCC2CCCCC2)n2ncnc2n1 | 9.8
105 | CC(C)OCc1ncn2c1CN(Cc1nccs1)CCC2 | 46.2
106 | Cc1nc(C)n(CC(=O)N2CCCC(c3nc(C)n4c(C)csc34)C2)n1 (configuration not stated) | 8.12
107 | COc1cccc2c1OCC(C(=O)N1Cc3ccccc3C1)C2 (configuration not stated) | 44.8
